Screens: PubChem, National Center for Advancing Translational Sciences (NCATS)
The sample as a whole holds a higher share of hits than the screen did.
KDM5B inh: inhibitors of human KDM5B histone demethylase | Q9UGL1 | KDM5B demethylase, FDH-coupled NADH fluorescence (FDH is formaldehyde dehydrogenase) | Potency, µM (highest dose often 57.7 µM), hits mostly inhibitors | 220,000 tested, 2.6% active; active means well fitted inhibition curve with a large enough effect; further: 0% is about no effect; nearly all actives have a fitted effect of over 70% in size
Target sequence (Q9UGL1 whole entry, looked up): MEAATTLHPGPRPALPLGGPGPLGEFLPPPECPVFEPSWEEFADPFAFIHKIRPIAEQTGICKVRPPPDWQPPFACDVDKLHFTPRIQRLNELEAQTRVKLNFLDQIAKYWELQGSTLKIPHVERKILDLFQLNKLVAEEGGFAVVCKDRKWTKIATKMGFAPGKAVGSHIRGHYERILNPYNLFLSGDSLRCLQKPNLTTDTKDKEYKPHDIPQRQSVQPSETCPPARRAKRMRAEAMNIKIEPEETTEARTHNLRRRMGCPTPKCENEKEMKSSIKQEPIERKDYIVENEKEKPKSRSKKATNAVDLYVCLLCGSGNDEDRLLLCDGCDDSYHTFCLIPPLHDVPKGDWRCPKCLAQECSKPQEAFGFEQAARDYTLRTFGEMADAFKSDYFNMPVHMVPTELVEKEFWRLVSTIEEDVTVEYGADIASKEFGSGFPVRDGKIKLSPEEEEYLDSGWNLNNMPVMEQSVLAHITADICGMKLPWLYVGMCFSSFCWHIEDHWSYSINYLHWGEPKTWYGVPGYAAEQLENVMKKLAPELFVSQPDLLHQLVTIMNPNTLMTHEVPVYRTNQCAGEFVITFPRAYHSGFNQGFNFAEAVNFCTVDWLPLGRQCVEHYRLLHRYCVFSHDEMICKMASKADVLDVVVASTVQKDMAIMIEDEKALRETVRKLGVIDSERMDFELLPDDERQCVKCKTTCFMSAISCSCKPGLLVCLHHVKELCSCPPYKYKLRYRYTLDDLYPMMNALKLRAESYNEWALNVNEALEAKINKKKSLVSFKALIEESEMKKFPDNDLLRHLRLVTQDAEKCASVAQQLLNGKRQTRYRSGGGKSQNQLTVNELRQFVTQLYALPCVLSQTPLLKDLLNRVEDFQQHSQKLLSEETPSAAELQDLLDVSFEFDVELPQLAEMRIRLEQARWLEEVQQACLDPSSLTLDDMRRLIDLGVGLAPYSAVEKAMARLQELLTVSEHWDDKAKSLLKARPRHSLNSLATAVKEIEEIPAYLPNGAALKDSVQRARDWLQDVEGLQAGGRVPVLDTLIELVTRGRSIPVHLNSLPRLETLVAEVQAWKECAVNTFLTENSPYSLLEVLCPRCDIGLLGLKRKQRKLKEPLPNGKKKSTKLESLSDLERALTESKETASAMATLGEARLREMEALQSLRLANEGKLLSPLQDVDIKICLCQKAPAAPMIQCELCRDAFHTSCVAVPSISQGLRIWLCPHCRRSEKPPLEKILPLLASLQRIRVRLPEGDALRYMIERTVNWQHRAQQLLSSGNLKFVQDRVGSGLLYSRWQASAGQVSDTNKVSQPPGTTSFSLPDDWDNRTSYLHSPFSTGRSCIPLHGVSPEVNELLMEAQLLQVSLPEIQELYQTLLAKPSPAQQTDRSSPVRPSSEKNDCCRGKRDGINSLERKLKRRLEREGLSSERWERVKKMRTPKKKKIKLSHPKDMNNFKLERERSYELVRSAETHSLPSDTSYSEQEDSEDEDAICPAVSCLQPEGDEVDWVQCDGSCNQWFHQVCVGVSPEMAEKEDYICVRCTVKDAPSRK
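Compound dilutions met 200 nM (final) KDM5BΔAP for 10 min at room temperature before substrate addition. The substrate mix held 12.5 µM H3K4me3 with cofactors 25 µM α-ketoglutarate and 50 µM Fe²⁺. NADH signal gain over 30 min defined activity.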
* = called active by the depositor; i = inactive. Potency means the concentration at half of the fitted maximal effect.

SMILES	KDM5B inh
COc1cccc(-c2nc3c(c(=O)[nH]c(=O)n3Cc3ccccc3)n2CC2CCCO2)c1 (stereo unspecified)	i
O=Cc1ccc(-c2cc(Cl)c(Cl)cc2Cl)o1	i
C/C=C/C=C/C(=O)Nc1sccc1C#N	i
c1cc2nncn2nc1NC1CCCC1	i
COc1ccc(Cn2c3c(c(=O)n2Cc2ccccc2)CCN(C(=O)Cc2cccc(Cl)c2)C3)cc1	i
CN1CCC2(C1)CN(Cc1ccccc1)c1ccc(C(=O)NC3CCC(O)CC3)cc12 (stereo unspecified)	40µM*
Cc1cccc(C)c1NC(=O)CSc1nnc(COc2ccccc2)n1Cc1ccco1	i
CCc1cc(C2CCCN2S(=O)(=O)c2cc(C)c(C)cc2C)on1 (stereo unspecified)	i
CC(C)NC(=O)N[C@H]1CCN2C(=O)c3cc(/C=C/c4ccccc4)ccc3NC(=O)[C@H]12	35µM*
Cc1ccc2c(C)c(CCC(=O)Nc3ccc(C(N)=O)cc3)c(=O)oc2c1	i
Cc1noc(C)c1-c1cc2c(cc(C)n2C)c(-c2cnn(C)c2)n1	i
O=C1CC(c2ccc(C(=O)O)cc2)c2sc(C(=O)O)c(-c3ccccc3)c2N1 (stereo unspecified)	i
C=C(C)CN(CC)C(=O)CCc1ccsc1	i
NCCNCCc1ccccc1	i
Cn1c(=O)n([C@H]2CCCN(S(=O)(=O)Cc3ccccc3)C2)c2ncccc21	i
Cc1cc(CN2CCC(Cc3ccc(F)cc3)CC2)n(C)n1	i
Cc1nonc1C1CCCN1c1ccc(-c2nc(COc3ccccc3)no2)cn1 (stereo unspecified)	28µM*
CC(C)c1ccc(S(=O)(=O)N2CCN(CCS(=O)(=O)CCC(N)=O)CC2)cc1	i
COc1ccc(CNC(=O)Nc2cccc(-c3ccc(N4CCCCC4)nn3)c2)cc1	i
COc1ccc(Cl)cc1NC(=O)CCC1CCCN(C(=O)c2ccnn2C)C1 (stereo unspecified)	i
CCOc1cc(S(=O)(=O)N(CCO)CCO)ccc1Br	i
O=C(CCc1cc(Cl)no1)Nc1ccc2oc(-c3ccc(Cl)cc3)cc(=O)c2c1	i
CCCN(CCC)C(=O)CSc1nc2ccccc2c(=O)n1-c1ccccc1	i
CC(=O)N1CCN(C(=O)CCc2nc(Cc3ccccc3)no2)CC1	i
Cc1ccccc1C(=O)N1CCCC2(C1)Nc1cccnc1NC2=NC1CCCC1 (stereo unspecified)	16µM*
SMILES	KDM5B inh
Cc1ccc(-c2nnc(SCc3nc4ccccc4o3)n2C)cc1	i
CN1C(=O)C(c2ccccc2)CC12CCN(C(=O)CN1CCCC1)CC2 (stereo unspecified)	25µM*
CCOC(=O)C1=C(CN(C)Cc2ccccc2)NC(=O)NC1c1ccc(CC)cc1 (stereo unspecified)	i
COc1ccc(-c2cc(-c3cccc(CO)c3)cn3cncc23)cn1	35µM*
CCn1c(C2CCCN(Cc3c(C(=O)O)[nH]c4ccc(C)cc34)C2)n[nH]c1=O (stereo unspecified)	28µM*
O=C(NCCc1ccccn1)c1ccc(Cl)cc1	i
O=C(O)C[C@@H]1CCN(C(=O)c2ccco2)C[C@@H]1CCN1CCN(c2ccccc2)CC1	i
CCOC(=O)c1cc2n(n1)CC(C)(C(=O)NC1CCCC1)N(c1ccc(C)c(F)c1)C2=O (stereo unspecified)	i
CC(=O)c1ccc(NC(=O)CC2C=CCC2)cc1 (stereo unspecified)	i
O=C1COc2ccc(OCc3ccccc3)nc2CN1Cc1ccc(F)cc1	i
Cc1cccc(OCC(=O)NCCn2ccn3nc(-c4ccc(C)c(C)c4)cc3c2=O)c1	i
Cc1nnc2n1CCC(NC(=O)c1cccn1C)CC2 (stereo unspecified)	20µM*
Cc1cc(C)c(CNC(=O)c2nc(-c3cccnc3)cc3c2ccn3C(C)C)c(=O)[nH]1	i
COCC(=O)N[C@H]1C[C@H]2C(=O)NC[C@@H](CCC(=O)N3CCN(c4ccccn4)CC3)N2C1	25µM*
O=C(NCCc1noc(-c2cccnc2)n1)C1CCC1	i
O=C(c1cc(-c2cccs2)[nH]n1)N1CCc2c(nc3cc(-c4ccccc4)[nH]n3c2=O)C1	32µM*
COc1ccc(-c2noc(-c3nc(-c4cccnc4)no3)n2)cc1OC	i
Cc1ccc(NC(=O)CN2c3ccc(S(N)(=O)=O)cc3CC2C)c(F)c1 (stereo unspecified)	i
O=c1c2ccccc2ncn1Cc1coc(-c2cccs2)n1	i
CCn1c(=O)c(=O)n(CC)c2cc(N3CCCCC3)c(NC(=O)c3ccc(OC)c(OC)c3)cc21	i
Cc1ccsc1CN1CCCC12Cc1ccccc1CNC2=O (stereo unspecified)	i
CC(C)n1nc(C(=O)N2CCc3ccccc3C2)c2ccccc2c1=O	i
Cc1cc(C(=O)NCC(C)C)c2c(C3CCNCC3)noc2n1	i
COc1cc(Cl)ccc1-c1cccc(COc2cnc3c(ccn3CC(=O)O)c2)c1	35µM*
Cc1onc(-c2ccccc2)c1-c1ccnc(N)n1	i
SMILES	KDM5B inh
CC(C)c1noc(-c2cccn3c(CNC(=O)C(C)c4ccccc4)nnc23)n1 (stereo unspecified)	14µM*
COc1ccccc1-c1nc(C(=O)NCc2ccc(F)cc2)n2ccncc12	89µM*
CCCc1noc(-c2cccn3c(CNC(=O)C4CCC4)nnc23)n1	28µM*
Cc1noc(C)c1-c1cc2c(c(-c3cccc(S(C)(=O)=O)c3)c1)C(=O)N(C)C2	i
CN1CCC([C@@H]2CN(C(=O)c3ccc4cc[nH]c4c3)C[C@H]2C(N)=O)CC1	20µM*
FC(F)(F)CN1CCN(c2nc(-c3cccnc3)nc3ccccc23)CC1	i
CC(C)N1CCN(c2ccc3nnc(C4CCC4)n3n2)CC1	28µM*
Cc1ccc(-c2nc(C(=O)N3CCN(c4cccc(C)c4C)CC3)no2)cc1	i
Cc1ccc(NC(=O)Nc2cccn3nc(C)nc23)cc1	i
Cc1nnc([C@@H]2CC(F)(F)CN2C(=O)c2cccc3[nH]ccc23)o1	28µM*
CCc1ccc(NC(=S)NCC(C)(C)N2CCOCC2)cc1	i
CCOc1ccc(C2CCCN2S(=O)(=O)Cc2ccc(F)cc2)cc1 (stereo unspecified)	i
CCN(CC(=O)NC(=O)NC1CC1)C(C)c1ccc(C#N)cc1 (stereo unspecified)	i
CNC(=O)NC(=O)CCN(Cc1ccc(C#N)cc1)C(C)C	i
COc1ccc(NC(=O)c2cnc3c(c2)N(C(=O)Cc2cccc(C(F)(F)F)c2)CCC3)cc1OC	i
O=C(COc1ccccc1)N1CCC2(CC1)CN(Cc1ccccc1)CC2CO (stereo unspecified)	i
Cn1cnc2c1c(=O)n(CC(=O)Nc1ccc3c(c1)OC1(CCCC1)O3)c(=O)n2C	i
O=C(NCc1ccc(CN2CCCC2)cc1)c1cc(S(=O)(=O)N2CCCC2)ccc1Cl	i
CCN1CCN(CC(=O)N2CCNC(=O)C2CC(=O)Nc2ccc(F)cc2)CC1 (stereo unspecified)	i
Cc1ccc(Nc2nc(-c3ccc([N+](=O)[O-])cc3)nc3ccccc23)cc1	i
Cc1noc(-c2ccncc2)c1C(=O)NCCCCc1ccccc1	i
O=C(Nc1cc(=O)[nH]c2nc(C(F)(F)F)nn12)c1ccccc1F	i
CC(C)C(=O)N1Cc2ccccc2CC2(CCCN(CC3CCNC3)C2)C1 (stereo unspecified)	35µM*
COc1cccc(Oc2coc3cc(OCc4ccccc4F)ccc3c2=O)c1	i
